Test results taken from PubChem BioAssay (EPA / NIEHS).
Where “and” joins values, the source holds several entries; their conditions need not be identical. Equal entries are not always repeated. Results filed as inconclusive are left out. The source holds several records for some structures; these can differ, active in one and inactive in another. Calls of active or inactive are those of the source. Rule for the calls, unless noted: active = hit-call score of the fitted dose curve at least 0.9, where 1 is the maximum; inactive = score below 0.9.

Tests used:
[1] = read-out: Interleukin-1 alpha (IL1a), IL1A (gene 3552); test: BSK_IMphg_IL1a: BioMAP Diversity Plus: IMphg Assay for Interleukin-1 alpha (IL1a) Biomarker Activity (AID 2284290); conditions: primary human endothelial cells with macrophages
Procedure, shortened: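 Human venular endothelial cells co-cultured with macrophages, IMphg system. IL-1α is measured by ELISA 24 h after dosing and fitted in the positive direction against DMSO. Cytotoxicity is assessed by SRB staining of parallel cultures.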

[2] = read-out: E-selectin (Homo sapiens) (UniProt P16581); test: BSK_IMphg_ESelectin: BioMAP Diversity Plus: IMphg Assay for Eselectin Biomarker Activity (AID 2284291); conditions: primary human endothelial cells with macrophages
Procedure, shortened: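 Human venular endothelial cell–macrophage co-culture, E-selectin measured by ELISA 24 h after chemical dosing. Signal fitted in the positive direction against DMSO as negative control and baseline.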

[3] = BSK_IMphg_SRB: Viability Assessment in the BioMAP Diversity Plus: IMphg Assay (AID 2284292); conditions: primary human endothelial cells with macrophages;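 note: measured one day after compound addition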
Procedure, shortened: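 Human venular endothelial cells with macrophages, 24 h after chemical dosing; total protein by 0.1% SRB staining after 10% TCA fixation, read at 560 nm. Positive-direction fitting versus DMSO baseline.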

[4] = read-out: Macrophage colony-stimulating factor (MCSF), CSF1 (gene 1435); test: BSK_IMphg_MCSF: BioMAP Diversity Plus: IMphg Assay for Macrophage colony-stimulating factor (MCSF) Biomarker Activity (AID 2284293); conditions: primary human endothelial cells with macrophages
Procedure, shortened: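 Co-culture of human venular endothelial cells and macrophages, 24 hours of chemical exposure. M-CSF quantified by ELISA, with parallel SRB total-protein staining for cytotoxicity; activity fitted relative to DMSO.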

[5] = read-out: Interleukin-10 (IL10), IL10 (gene 3586); test: BSK_IMphg_IL10: BioMAP Diversity Plus: IMphg Assay for Interleukin-10 (IL10) Biomarker Activity (AID 2284294); conditions: primary human endothelial cells with macrophages
Procedure, shortened: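 Human venular endothelial cells cocultured with macrophages, dosed 24 h; IL-10 measured by ELISA, activity relative to DMSO. Cytotoxicity assessed in parallel cultures by sulforhodamine B total-protein staining.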

[6] = BSK_IMphg_SRB.Mphg: Macrophage Viability Assessment in the BioMAP Diversity Plus: IMphg Assay (AID 2284295); conditions: primary human endothelial cells with macrophages
Procedure, shortened: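 Venular endothelial cells co-cultured with macrophages, read 24 h after dosing. Total protein measured by 0.1% SRB staining after 10% TCA fixation, absorbance at 560 nm. Fitted in positive direction against DMSO baseline.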

[7] = read-out: Thrombomodulin, THBD (gene 7056); test: BSK_LPS_Thrombomodulin: BioMAP Diversity Plus: LPS Assay for Thrombomodulin Biomarker Activity (AID 2284296); conditions: primary human HUVEC with PBMC
Procedure, shortened: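 Human umbilical vein endothelial cells co-cultured with PBMC and stimulated with LPS; cell-surface thrombomodulin measured by ELISA 24 hours after compound. Gain or loss versus DMSO; cytotoxicity checked by SRB staining in parallel cultures.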

CD69, CD69 (gene 969) = test: BSK_LPS_CD69: BioMAP Diversity Plus: LPS Assay for CD69 Biomarker Activity (AID 2284303); conditions: primary human HUVEC with PBMC
Procedure, shortened: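 Human umbilical vein endothelial cells co-cultured with PBMC under LPS stimulation, chemical exposure 24 h; cell-surface CD69 measured by ELISA and fitted in the positive direction versus DMSO.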

[8] = IUF_NPC2c_oligodendrocyte_migration_120hr: Leibniz Research Institute for Environmental Medicine (IUF) 120-hour Neural Progenitor Cell Migration Assay for Oligodendrocyte Migration (NPC2c) (AID 2284297);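 note: O4-positive oligodendrocyte migration distance divided by radial glia migration distance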
Procedure, shortened: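 Primary hNPC spheres migrating on extracellular matrix, exposed five days to a 7-point dilution series with solvent control. Oligodendrocyte migration was scored by high-content imaging of O4 immunostaining and expressed relative to radial glia distance.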

[9] = IUF_NPC2a_radial_glia_migration_120hr: Leibniz Research Institute for Environmental Medicine (IUF) 120-hour Neural Progenitor Cell Migration Assay for Radial Glia Migration (NPC2a) (AID 2284298)
Procedure, shortened: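 In this multiplexed test, fetal hNPC spheres migrate radially on poly-D-lysine/laminin in N2 medium (37C, 5% CO2, pH 7.2-7.6) under continuous compound exposure over five days. Migration is scored at 120 h from automated Hoechst nuclear imaging.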

[10] = IUF_NPC2a_radial_glia_migration_72hr: Leibniz Research Institute for Environmental Medicine (IUF) 72-hour Neural Progenitor Cell Migration Assay for Radial Glia Migration (NPC2a) (AID 2284299)
Procedure, shortened: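 Human fetal cortex (GW 16-19) neural progenitor spheres, 0.3 mm, plated on poly-D-lysine/laminin in N2 differentiation medium with compound from day 0. Radial glia migration distance (um, sphere core edge to migration edge) measured manually in four directions on 72 h brightfield images; well mean used.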

[11] = IUF_NPC2b_neuronal_migration_120hr: Leibniz Research Institute for Environmental Medicine (IUF) 120-hour Neural Progenitor Cell Migration Assay for Neuron Migration (NPC2b) (AID 2284300)
Procedure, shortened: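 Neurons identified by TUBB3 immunostaining and Hoechst nuclei; migration distance measured automatically on fixed wells at 120 h, normalized to glia migration. Exposure spanned five days of differentiation in N2 medium, seven test concentrations.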

[12] = IUF_NPC3_neuronal_differentiation_120hr: Leibniz Research Institute for Environmental Medicine (IUF) 120-hour Neuronal Differentiation Assay (NPC3) (AID 2284301)
Procedure, shortened: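 Human fetal (GW 16-19) neural progenitor spheres (0.3 mm) plated on poly-D-lysine/laminin in N2 differentiation medium, exposed 120 h at 37C with half-medium renewal day 3; 7 concentrations. TUBB3+ cells as % of Hoechst nuclei, CNN-identified; DMSO baseline.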

[13] = IUF_NPC4_neurite_length_120hr: Leibniz Research Institute for Environmental Medicine (IUF) 120-hour Neuronal Morphology Assay for Neurite Length (NPC4) (AID 2284302)
Procedure, shortened: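 Human fetal neural progenitor spheres (0.3 mm) plated on poly-D-lysine/laminin in N2 differentiation medium, exposed from day 0 for 120 h with half-medium refresh at day 3, 37C. Mean neurite length (um) of TUBB3-positive neurons from skeletonized immunostaining images; DMSO ≤0.1%.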

[14] = IUF_NPC5_oligodendrocyte_differentiation_120hr: Leibniz Research Institute for Environmental Medicine (IUF) 120-hour Oligodendrocyte Differentiation Assay (NPC5) (AID 2284304; active = hit-call score of the fitted dose curve at least 0.9, where 1 is the maximum;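 note: primary human fetal neural progenitor spheres plated to migrate and differentiate; share of O4-positive cells among Hoechst nuclei found by CNN image analysis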)
Procedure, shortened: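 Human primary NPC neurospheres migrating and differentiating on laminin for 120 h under continuous compound exposure (serial dilution, solvent control). Endpoint: percent O4+ oligodendrocytes among Hoechst nuclei, detected by CNN image analysis, with DMSO as negative control.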

[15] = IUF_NPC4_neurite_area_120hr: Leibniz Research Institute for Environmental Medicine (IUF) 120-hour Neuronal Morphology Assay for Neurite Area (NPC4) (AID 2284305; active = hit-call score of the fitted dose curve at least 0.9, where 1 is the maximum)
Procedure, shortened: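 Human fetal neural progenitor spheres (0.3 mm) plated on poly-D-lysine/laminin in N2 differentiation medium, exposed 120 h (7 concentrations, DMSO ≤0.1%, half-medium refresh day 3). Fixed, TUBB3 immunostained; mean neurite area per neuron by Omnisphero skeletonization.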

[16] = IUF_NPC2-5_cytotoxicity_72hr: Cytotoxicity Assessment at 72 hours in the Leibniz Research Institute for Environmental Medicine (IUF) Neural Progenitor Cell Migration and Differentiation Assay for Cytotoxicity (NPC2-5) (AID 2284306; active = hit-call score of the fitted dose curve at least 0.9, where 1 is the maximum;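 note: LDH release into supernatant measured by resorufin fluorescence marking membrane damage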)
Procedure, shortened: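 Human fetal primary neural progenitor spheres (0.3 mm) plated on poly-D-lysine/laminin in N2 differentiation medium, exposed from day 0 at 37C. LDH-dependent resazurin-to-resorufin fluorescence in supernatant at 72 h; 7 concentrations, DMSO at most 0.1%.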

[17] = IUF_NPC2-5_cytotoxicity_120hr: Cytotoxicity Assessment at 120 hours in the Leibniz Research Institute for Environmental Medicine (IUF) Neural Progenitor Cell Migration and Differentiation Assay (NPC2-5) (AID 2284307; active = hit-call score of the fitted dose curve at least 0.9, where 1 is the maximum)
Procedure, shortened: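 Fluorescence (RFU) from LDH-driven resazurin reduction in medium supernatants measured loss of membrane integrity after 120 h of compound exposure of differentiating primary human neural progenitor spheres on an extracellular matrix.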

[18] = IUF_NPC2-5_cell_number_120hr: Cell Number Assessment at 120 hours in the Leibniz Research Institute for Environmental Medicine (IUF) Neural Progenitor Cell Migration and Differentiation Assay (NPC2-5) (AID 2284308);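 note: count of Hoechst-stained nuclei in migration zone around plated human neural progenitor spheres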
Procedure, shortened: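 Cell number is taken as all Hoechst-positive nuclei detected in the area into which cells migrate out of the sphere, scored at 120 h and referenced to DMSO solvent control, which was kept at no more than 0.1%.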

[19] = IUF_NPC2-5_viability_120hr: Viability Assessment at 120 hours in the Leibniz Research Institute for Environmental Medicine (IUF) Neural Progenitor Cell Migration and Differentiation Assay (NPC2-5) (AID 2284312)
Procedure, shortened: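 Human fetal neural progenitor spheres (0.3 mm) plated on poly-D-lysine/laminin in N2 differentiation medium, exposed 120 h with half-medium refresh at day 3. Viability by alamar blue resazurin fluorescence; 7 concentrations, DMSO max 0.1%.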

Measured: AC50

Sequence of E-selectin (Homo sapiens) (P16581 whole entry, looked up): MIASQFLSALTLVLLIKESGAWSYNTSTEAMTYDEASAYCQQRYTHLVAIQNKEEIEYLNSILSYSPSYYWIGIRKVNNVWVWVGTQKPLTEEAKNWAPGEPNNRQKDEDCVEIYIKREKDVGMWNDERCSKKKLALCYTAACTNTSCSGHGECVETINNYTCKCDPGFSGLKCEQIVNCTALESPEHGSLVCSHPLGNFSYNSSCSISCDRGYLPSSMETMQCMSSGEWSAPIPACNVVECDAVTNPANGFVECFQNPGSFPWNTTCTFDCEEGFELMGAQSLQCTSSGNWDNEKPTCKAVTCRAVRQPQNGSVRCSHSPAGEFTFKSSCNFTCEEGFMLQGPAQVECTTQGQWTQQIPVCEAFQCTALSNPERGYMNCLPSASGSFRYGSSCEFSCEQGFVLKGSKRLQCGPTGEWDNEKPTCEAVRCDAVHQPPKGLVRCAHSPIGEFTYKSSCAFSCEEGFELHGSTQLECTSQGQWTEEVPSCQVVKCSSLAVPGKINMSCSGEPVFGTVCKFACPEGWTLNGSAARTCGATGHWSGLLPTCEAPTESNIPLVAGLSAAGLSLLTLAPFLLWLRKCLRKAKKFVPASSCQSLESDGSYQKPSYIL

O=C(O)C(F)(F)C(F)(F)C(F)(F)C(F)(F)C(F)(F)C(F)(F)C(F)(F)C(F)(F)Cl
inactive: [1] | [2] | [4] | [6]
active: [3] 56.6 µM and 47.9 µM | [5] 45.8 µM and 45.3 µM | [6] 44.4 µM | [7] 30 µM and 27.2 µM | CD69, CD69 (gene 969) 35.5 µM and 40.7 µM

O=C(CC(=O)C(F)(F)C(F)(F)F)C(F)(F)F
inactive: [1] | [2] | [3] | [4] | [5] | [6] | [7] | CD69, CD69 (gene 969)

OCCCC(F)(F)C(F)(F)C(F)(F)C(F)(F)C(F)(F)C(F)(F)C(F)(F)F
inactive: [1] | [2] | [4] | [5] | [6]
active: [2] 45.4 µM | [3] 51.8 µM and 47.2 µM | [4] 45.8 µM | [5] 54.9 µM | [6] 46.3 µM | [7] 49.4 µM and 45.6 µM | CD69, CD69 (gene 969) 52.1 µM and 51.7 µM

C=C(C)C(=O)OCCC(F)(F)C(F)(F)C(F)(F)C(F)(F)C(F)(C(F)(F)F)C(F)(F)F
inactive: [1] | [2] | [3] | [4] | [5] | [6] | [7] | CD69, CD69 (gene 969)

O=S(=O)(OCCOC(F)(F)F)C(F)(F)F
inactive: [1] | [2] | [3] | [4] | [5] | [6] | [7] | CD69, CD69 (gene 969)

OCC(F)(F)C(F)(F)C(F)(F)C(F)(F)C(F)(F)C(F)F
inactive: [1] | [2] | [3] | [4] | [5] | [6] | [7] | CD69, CD69 (gene 969)
active: [1] 23.4 µM | [6] 0.596 µM

FC(F)(F)C(F)(F)CNCC(F)(F)C(F)(F)F
inactive: [1] | [2] | [3] | [4] | [5] | [6] | [7] | CD69, CD69 (gene 969)
active: [7] 227 nM

N=C(N)C(F)(F)C(F)(F)C(F)(F)C(F)(F)C(F)(F)C(F)(F)C(F)(F)F
active: [7] 48700 nM | CD69, CD69 (gene 969) 45 µM and 14.9 µM
inactive: [1] | [2] | [3] | [4] | [5] | [6] | [7]

O=S(=O)(O)C(F)(F)C(F)(F)C(F)(F)C(F)(F)C(F)(F)C(F)(F)C(F)(F)F
active: [5] 13.3 µM
inactive: [1] | [2] | [3] | [4] | [5] | [6] | [7] | CD69, CD69 (gene 969)

O=S(=O)(OCC(F)F)C(F)(F)F
active: [6] 0.221 µM
inactive: [1] | [2] | [3] | [4] | [5] | [6] | [7] | CD69, CD69 (gene 969)

C=C(C)C(=O)OCC(F)(F)C(F)(F)C(F)(F)C(F)(F)C(F)(F)C(F)(F)C(F)(F)F
inactive: [1] | [2] | [3] | [4] | [5] | [6] | [7] | CD69, CD69 (gene 969)
active: [5] 3.33 µM | [6] 0.0248 µM

C=CC(=O)OCC(F)(F)C(F)(F)C(F)(F)C(F)(F)C(F)(F)C(F)(F)C(F)(F)F
inactive: [1] | [2] | [3] | [4] | [5] | [6] | [7] | CD69, CD69 (gene 969)

CC(CCl)OP(=O)(OC(C)CCl)OC(C)CCl (stereo not given)
active: [14] 5.43 µM
not listed: [1] | [2] | [3] | [4] | [5] | [6] | [7] | CD69, CD69 (gene 969)
inactive: all other assays above

O=C(O)C(F)(F)C(F)(F)C(F)(F)C(F)(F)C(F)(F)C(F)(F)C(F)(F)C(F)(F)C(F)(F)C(F)(F)C(F)(F)C(F)(F)F
inactive: [1] | [2] | [3] | [4] | [5] | [6] | [7] | CD69, CD69 (gene 969)

FC(F)(F)C(F)(F)C(F)(F)C(F)(F)C(F)(F)C(F)(F)C(F)(F)Br
inactive: [1] | [2] | [3] | [4] | [5] | [6] | [7] | CD69, CD69 (gene 969)

CCO[Si](CCC(F)(F)C(F)(F)C(F)(F)C(F)(F)C(F)(F)C(F)(F)F)(OCC)OCC
inactive: [1] | [2] | [3] | [4] | [5] | [6] | [7] | CD69, CD69 (gene 969)

FC(F)(F)C(F)(F)C(F)(F)C(F)(F)C(F)(F)C(F)(F)C(F)(F)C(F)(F)F
inactive: [1] | [2] | [3] | [4] | [5] | [6] | [7] | CD69, CD69 (gene 969)

CCCCCCOC(=O)c1ccccc1O
active: CD69, CD69 (gene 969) 39.4 µM and 46.4 µM
inactive: [7]
